The text below walks through data of PubChem BioAssay (NCATS).

A short description of assay [1]: MultiTox-Fluor Cytotoxicity Assay - LYMP1-001 - Live Cells (AID 947; active = well fitted curve in the direction sought with a large enough effect; an effect the other way counts as inactive or inconclusive;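 also: 0% = DMSO only and full inhibition = tetraoctylammonium bromide control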).
The nature of assay [2]: MultiTox-Fluor Cytotoxicity Assay - LYMP1-002 - Dead Cells (AID 960; active = well fitted curve in the direction sought with a large enough effect; an effect the other way counts as inactive or inconclusive;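 also: 0% = DMSO and 100% = tetraoctylammonium bromide; nearly all actives have a fitted effect of over 60% in size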). The gist of the method:
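Dead-cell fluorescence (Ex/Em 485/520) after 16 h compound exposure at 37 C of LYMP1-002 lymphoblastoid cells in complete medium; AC50 by Hill equation, with data scaled between DMSO and 15 uM tetraoctylammonium bromide.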

Assay [3] has as its target Estrogen receptor (Homo sapiens) (UniProt P03372). The assay is described as follows: qHTS assay for small molecule antagonists of estrogen receptor alpha signaling (AID 588513; active = well fitted curve in the direction sought with a large enough effect in the signal ratio, with a control signal flat, not every such curve was filed as active; the % refers to the signal ratio; also: % is scaled to controls: 0 for no effect and ±100 for the full control effect). The gist of the method:
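Fluorescence from CCF4 substrate after 2 h at room temperature gave reporter activity; cells had been exposed to compound and 0.5nM 17-beta-estradiol for 18 h at 37 C. Hill-equation fitting yielded IC50 and maximal response.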
(In general: qHTS replaces the single test concentration by a dilution series.)

Assay [4] shares this target. The experiment in a line: qHTS assay for small molecule agonists of estrogen receptor alpha signaling (AID 588514).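 Also: 0% = vehicle only and 100% = reference agonist; nearly all actives have a fitted effect of over 70% in size.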 The gist of the method: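 EC50 and efficacy came from Hill fits of beta-lactamase reporter signal (CCF4 dye, 2 h at room temperature) scaled between DMSO and 20 nM 17-beta-estradiol. Agonist mode: HEK293 ER-alpha-UAS-bla cells in charcoal/dextran-stripped serum medium, 18 h compound exposure at 37 C.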

The target in assay [5] is Glucocorticoid receptor (Homo sapiens) (UniProt P04150). The assay is described as follows: qHTS assay for small molecule agonists of glucocorticoid receptor signaling (AID 588532; active = well fitted curve in the direction sought with a large enough effect in the signal ratio, with a control signal flat; the % refers to the signal ratio;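 also: 100% = dexamethasone at 0.1 µM and 0% = DMSO only wells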). Particulars: HeLa MMTV-bla, beta-lactamase ratio, agonist, 18 h; stronger effect = higher value; percent of dexamethasone control, DMSO zero. The gist of the method: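 Agonist-mode qHTS: GRE-driven beta-lactamase in HeLa cells exposed 18 h to titrated compounds (up to 92 uM), then CCF4 ratio read after 2 h at RT; Hill-fitted EC50, efficacy relative to 0.1 uM dexamethasone.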
Glucocorticoid receptor (Homo sapiens), sequence (P04150 whole entry, looked up): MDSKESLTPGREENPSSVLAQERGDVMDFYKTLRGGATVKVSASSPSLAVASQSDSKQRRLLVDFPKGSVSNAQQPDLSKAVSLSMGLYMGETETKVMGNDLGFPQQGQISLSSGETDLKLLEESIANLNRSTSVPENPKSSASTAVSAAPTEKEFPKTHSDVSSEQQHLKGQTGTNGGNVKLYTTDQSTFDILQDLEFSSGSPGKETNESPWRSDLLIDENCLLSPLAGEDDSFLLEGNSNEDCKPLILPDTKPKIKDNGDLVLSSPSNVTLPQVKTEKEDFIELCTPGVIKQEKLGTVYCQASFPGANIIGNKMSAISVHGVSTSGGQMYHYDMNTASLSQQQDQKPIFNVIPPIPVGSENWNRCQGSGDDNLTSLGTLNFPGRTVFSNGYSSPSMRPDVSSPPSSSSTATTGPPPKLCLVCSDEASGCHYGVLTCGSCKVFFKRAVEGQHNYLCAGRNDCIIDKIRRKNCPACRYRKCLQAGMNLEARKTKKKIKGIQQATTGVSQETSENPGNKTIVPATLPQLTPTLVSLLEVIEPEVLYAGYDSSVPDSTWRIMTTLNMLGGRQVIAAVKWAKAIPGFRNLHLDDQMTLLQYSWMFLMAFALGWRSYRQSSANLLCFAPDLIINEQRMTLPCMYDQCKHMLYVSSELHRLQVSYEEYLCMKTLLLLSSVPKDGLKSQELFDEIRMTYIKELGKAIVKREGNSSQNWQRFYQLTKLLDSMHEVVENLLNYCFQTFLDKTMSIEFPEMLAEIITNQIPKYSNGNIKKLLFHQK

Assay [6] deals with Peroxisome proliferator-activated receptor gamma (Homo sapiens) (UniProt P37231). The assay is described as follows: qHTS assay for small molecule agonists of peroxisome proliferator-activated receptor gamma signaling (AID 588536; active = well fitted curve in the direction sought with a large enough effect in the signal ratio, with a control signal flat, not every such curve was filed as active; the % refers to the signal ratio;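 also: 0% = DMSO basal wells and 100% = rosiglitazone at 2 µM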). The gist of the method:
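Cells were plated and held 6–6.5 h at 37 C, then compounds were added as a titration series. After a further 16 h, CCF4 dye was loaded for 2 h at room temperature and emission at 460/530 nm recorded.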

The target in assay [7] is Vitamin D3 receptor (Homo sapiens) (UniProt P11473). The assay is described as follows: qHTS assay for small molecule antagonists of vitamin D receptor signaling (AID 588541).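 Also: receptor activated by calcitriol during compound treatment; series mostly up to about 77 µM; % is scaled to controls: 0 for no effect and ±100 for the full control effect.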 A digest of the protocol: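 Antagonist-mode beta-lactamase reporter assay: HEK293T VDR-UAS-bla cells were exposed to titrated compound alongside 1-alpha,25-dihydroxyvitamin D3 at 3 nM final for 16 h. Values were normalized to the 50 nM agonist control and DMSO basal, with IC50 and efficacy from Hill equation fits.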
Vitamin D3 receptor (Homo sapiens), sequence (P11473 whole entry, looked up): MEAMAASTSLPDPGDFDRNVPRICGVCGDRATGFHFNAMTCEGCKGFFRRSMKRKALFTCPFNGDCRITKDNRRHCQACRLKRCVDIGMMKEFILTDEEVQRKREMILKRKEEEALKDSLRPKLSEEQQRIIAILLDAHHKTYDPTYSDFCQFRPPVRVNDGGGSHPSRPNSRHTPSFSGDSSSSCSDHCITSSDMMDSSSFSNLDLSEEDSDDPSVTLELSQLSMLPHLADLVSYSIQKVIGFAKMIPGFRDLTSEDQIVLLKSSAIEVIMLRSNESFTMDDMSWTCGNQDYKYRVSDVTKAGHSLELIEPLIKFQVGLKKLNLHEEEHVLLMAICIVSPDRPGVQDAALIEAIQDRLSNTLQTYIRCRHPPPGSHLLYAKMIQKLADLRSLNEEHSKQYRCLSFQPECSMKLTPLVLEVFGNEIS

Assay [8] shares this target. The experiment in a line: qHTS assay for small molecule agonists of vitamin D receptor signaling (AID 588543).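 Also: 0% = DMSO basal and 100% = reference agonist control.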 A digest of the protocol:
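Reporter cells (HEK293T, VDR-UAS-bla) were seeded in medium with 2% charcoal-stripped serum and incubated 5 h, then compounds in concentration series were added for 16 h at 37 °C. Stimulation was scaled between DMSO basal and 50 nM 1α,25-dihydroxyvitamin D3.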

A short description of assay [9]: qHTS assay for small molecule agonists of retinoid X receptor alpha signaling (AID 588544).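 As to activation: 0% = DMSO basal wells and 100% = reference agonist.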 The conditions noted are these: HEK293T RXRa-UAS-bla, beta-lactamase reporter, 18 h; 530 nm emission.
Assay [10] has as its target Retinoic acid receptor RXR-alpha (Homo sapiens) (UniProt P19793). Described as above.
Assay [11] in a line: qHTS assay for small molecule disruptors of the mitochondrial membrane potential - 1 hr assay (AID 651754). Also: % is scaled to controls: 0 for no effect and ±100 for the full control effect; nearly all actives have a fitted effect of over 35% in size. A digest of the protocol:
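Mitochondrial potential in living HepG2 cells after 1 hr compound treatment at 37C was read with Mito-MPS dye added for a further 30 min. Red aggregate and green monomer fluorescence were measured; loss of potential leaves dye as cytoplasmic monomers.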

Assay [12] addresses Tumor necrosis factor (Homo sapiens) (UniProt P01375). The assay is described as follows: qHTS assay to identify small molecules that stimulate Tumor Necrosis Factor-alpha (TNF-alpha) secretion (AID 651757; active = well fitted curve in the direction sought with a large enough effect in the signal ratio; the % refers to the signal ratio; also: 0% is about no effect). A digest of the protocol:
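Secreted TNF-alpha quantified by TR-FRET sandwich of two labeled anti-TNF-alpha antibodies, incubated 3 hr at room temperature. Preceded by 17 hr, 37 C compound treatment of THP-1 cells at 3000 cells/well.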

Assay [13] can be described thus: qHTS assay for environmental chemicals that activate the Aryl hydrocarbon Receptor (AhR) signaling pathway (AID 651777; active = well fitted curve in the direction sought with a large enough effect; an effect the other way counts as inactive or inconclusive; also: % of control where 0% means no effect; nearly all actives have a fitted effect of over 15% in size). Particulars: 1A2-DRE human hepatoma cells, luciferase, 24 h; activation: stronger effect = higher value. The gist of the method:
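Stable CYP1A2 promoter/DRE-luciferase human hepatoma line treated 24 hr; One-Glo luminescence, 30 min RT.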

Assay [14] is described as follows: qHTS assay for small molecule agonists of the antioxidant response element (ARE) signaling pathway measured by Nrf2-dependant transcriptional activity (AID 720636; active = well fitted curve in the direction sought with a large enough effect in the repeat runs; an effect the other way counts as inactive or inconclusive;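 also: HepG2 cells with an ARE-driven luciferase reporter; % of control where 0% means no effect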). A digest of the protocol: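 Reporter gene assay, HepG2 ARE-luc: 16 hr compound, 37 C, 5% CO2; read-out luciferase luminescence.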
Assay [15] can be described thus: qHTS assay for small molecule antagonists of the retinoid-related orphan receptor gamma (ROR-gamma) signaling pathway - cell viability counter screen (AID 720652; active = well fitted curve in the direction sought with a large enough effect in the repeat runs; an effect the other way counts as inactive or inconclusive;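 also: CHO reporter cells with doxycycline-induced ROR-gamma expression; series mostly up to about 92 µM; compound exposure lasted 16 hr before ATP read; % is scaled to controls: 0 for no effect and ±100 for the full control effect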). The gist of the method:
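Cytotoxicity counter screen: intracellular ATP (CellTiter-Glo luminescence) measured in the doxycycline-induced CHO RORE-luciferase reporter line after 16 hr compound exposure at 37 C, 5% CO2.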

For assay [16], the target named is Nuclear receptor subfamily 1 group I member 2 (Rattus norvegicus) (UniProt Q9R1A7). The experiment in a line: qHTS assay for small molecule activators of the rat pregnane X receptor (rPXR) signaling pathway (AID 651751; call rule not given here; also: 0% is about no effect). Particulars: rPXR reporter cells, luciferase (One-Glo), 24 h.
Nuclear receptor subfamily 1 group I member 2 (Rattus norvegicus), sequence (Q9R1A7 whole entry, looked up): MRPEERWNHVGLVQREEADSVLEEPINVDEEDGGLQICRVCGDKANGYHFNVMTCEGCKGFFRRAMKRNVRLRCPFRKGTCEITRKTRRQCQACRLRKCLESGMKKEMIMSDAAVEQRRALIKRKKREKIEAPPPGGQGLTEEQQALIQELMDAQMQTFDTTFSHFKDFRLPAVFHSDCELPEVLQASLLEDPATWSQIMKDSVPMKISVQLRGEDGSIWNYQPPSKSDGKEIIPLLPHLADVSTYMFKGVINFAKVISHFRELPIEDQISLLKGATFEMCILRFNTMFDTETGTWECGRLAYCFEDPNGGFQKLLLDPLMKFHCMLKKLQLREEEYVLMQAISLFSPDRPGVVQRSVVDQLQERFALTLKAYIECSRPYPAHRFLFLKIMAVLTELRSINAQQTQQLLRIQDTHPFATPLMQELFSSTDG
Assay [17] in a line: qHTS assay for small molecule activators of the human pregnane X receptor (PXR) signaling pathway (AID 720659; call rule not given here; also: 0% is about no effect).
For assay [18], the target named is Thyroid hormone receptor beta (Homo sapiens) (UniProt P10828). The assay is described as follows: qHTS assay for small molecule antagonists of thyroid hormone receptor beta signaling (AID 588547; active = well fitted inhibition curve with a large enough effect in the signal ratio, with a control signal flat, not every such curve was filed as active; the % refers to the signal ratio;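 also: cells stimulated with 0.4 nM T3 agonist during compound exposure; series mostly up to about 77 µM; % is scaled to controls: 0 for no effect and ±100 for the full control effect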). Particulars: TR-UAS-bla HEK293, beta-lactamase ratio, antagonist mode, 18 h. The gist of the method:
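Inhibition of T3-driven (0.4nM final) beta-lactamase reporter activity was measured over 0.59 nM to 92 uM compound after 18 h at 37 C. The cells were GripTite HEK293 TR-UAS-bla in charcoal/dextran-stripped serum, with CCF4 ratio read-out and IC50 from Hill fits.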

Assay [19] has as its target Voltage-gated inwardly rectifying potassium channel KCNH2 (Homo sapiens) (UniProt Q12809). The assay is described as follows: qHTS Assay for Small Molecule Inhibitors of the Human hERG Channel Activity (AID 588834; active = well fitted curve in the direction sought with a large enough effect; an effect the other way counts as inactive or inconclusive;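 also: top concentration of the series differs between compounds; % is scaled to controls: 0 for no effect and ±100 for the full control effect; lower thallium flux fluorescence means stronger hERG block; nearly all actives have a fitted effect of over 50% in size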). The gist of the method: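 Step 1: BacMam hERG transduction of U2OS, 4 hrs RT. Step 2: overnight 37 °C, plate 2000 cells/well, 4 hr. Step 3: FluxOR load, compound 10 min, stimulate, read fluorescence.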

The nature of assay [20]: qHTS assay for small molecule activators of the p53 signaling pathway (AID 651743; active = well fitted activation curve with a large enough effect in the signal ratio, not every such curve was filed as active; the % refers to the signal ratio; also: series mostly up to about 92 µM; % of control where 0% means no effect). The conditions noted are these: HCT-116 p53RE-bla, beta-lactamase FRET ratio, 16 h; activation: stronger effect = higher value. A digest of the protocol:
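After 16 hours compound treatment at 37 C, HCT-116 cells stably expressing p53RE-driven beta-lactamase were loaded with LiveBLAzer B/G FRET substrate for 2 hours at room temperature. Fluorescence intensity served as the p53 activation read-out.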

Values joined by “and” are separate entries in the source; they are usually repeats but may differ in a detail not shown here. Equal values may be shown once. Inconclusive results are not listed. Active and inactive are the calls of the source. Unless noted, calls follow the shape of the full dose curve.

Retinoic acid receptor RXR-alpha (Homo sapiens), sequence (P19793 whole entry, looked up): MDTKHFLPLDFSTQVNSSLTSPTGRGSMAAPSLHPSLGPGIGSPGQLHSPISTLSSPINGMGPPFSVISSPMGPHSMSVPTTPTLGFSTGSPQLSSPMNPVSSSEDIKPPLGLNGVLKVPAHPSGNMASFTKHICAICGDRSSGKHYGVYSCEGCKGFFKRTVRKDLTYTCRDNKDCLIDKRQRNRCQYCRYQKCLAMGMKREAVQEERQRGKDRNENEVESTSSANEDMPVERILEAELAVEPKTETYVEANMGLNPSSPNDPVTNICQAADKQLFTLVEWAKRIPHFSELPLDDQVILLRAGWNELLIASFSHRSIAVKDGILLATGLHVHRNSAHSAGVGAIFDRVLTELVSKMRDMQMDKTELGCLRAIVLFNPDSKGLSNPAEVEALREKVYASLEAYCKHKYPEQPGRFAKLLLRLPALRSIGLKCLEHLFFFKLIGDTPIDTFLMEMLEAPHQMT
Voltage-gated inwardly rectifying potassium channel KCNH2 (Homo sapiens), sequence (Q12809 whole entry, looked up): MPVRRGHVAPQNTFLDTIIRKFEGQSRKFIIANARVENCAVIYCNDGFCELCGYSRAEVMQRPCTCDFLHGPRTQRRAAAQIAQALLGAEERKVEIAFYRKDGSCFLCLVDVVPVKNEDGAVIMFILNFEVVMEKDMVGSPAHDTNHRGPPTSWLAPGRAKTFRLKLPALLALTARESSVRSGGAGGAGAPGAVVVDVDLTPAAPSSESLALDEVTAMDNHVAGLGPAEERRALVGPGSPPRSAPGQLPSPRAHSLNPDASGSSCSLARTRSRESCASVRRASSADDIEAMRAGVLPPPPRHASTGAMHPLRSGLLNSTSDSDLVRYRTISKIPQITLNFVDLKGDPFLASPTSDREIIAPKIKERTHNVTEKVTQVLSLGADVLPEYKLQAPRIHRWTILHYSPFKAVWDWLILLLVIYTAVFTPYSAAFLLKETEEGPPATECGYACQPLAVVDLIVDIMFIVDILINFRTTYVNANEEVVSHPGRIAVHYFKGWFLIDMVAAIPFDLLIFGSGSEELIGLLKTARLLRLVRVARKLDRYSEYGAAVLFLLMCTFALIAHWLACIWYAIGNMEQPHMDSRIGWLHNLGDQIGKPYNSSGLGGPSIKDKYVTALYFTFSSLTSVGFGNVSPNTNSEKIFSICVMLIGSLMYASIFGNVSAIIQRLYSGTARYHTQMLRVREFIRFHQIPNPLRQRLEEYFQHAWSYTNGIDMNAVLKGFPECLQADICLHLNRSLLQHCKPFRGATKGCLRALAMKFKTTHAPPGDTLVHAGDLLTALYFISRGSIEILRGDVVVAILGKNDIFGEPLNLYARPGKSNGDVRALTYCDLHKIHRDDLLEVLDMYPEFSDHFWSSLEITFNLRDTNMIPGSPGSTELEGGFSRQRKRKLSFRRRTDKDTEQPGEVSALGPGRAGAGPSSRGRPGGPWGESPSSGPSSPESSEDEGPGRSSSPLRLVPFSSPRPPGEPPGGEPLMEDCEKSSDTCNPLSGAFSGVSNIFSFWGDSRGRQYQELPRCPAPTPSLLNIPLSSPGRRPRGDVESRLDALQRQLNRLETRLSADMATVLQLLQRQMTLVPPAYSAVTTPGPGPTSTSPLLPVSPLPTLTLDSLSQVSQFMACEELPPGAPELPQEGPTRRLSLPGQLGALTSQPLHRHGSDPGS
Thyroid hormone receptor beta (Homo sapiens), sequence (P10828 whole entry, looked up): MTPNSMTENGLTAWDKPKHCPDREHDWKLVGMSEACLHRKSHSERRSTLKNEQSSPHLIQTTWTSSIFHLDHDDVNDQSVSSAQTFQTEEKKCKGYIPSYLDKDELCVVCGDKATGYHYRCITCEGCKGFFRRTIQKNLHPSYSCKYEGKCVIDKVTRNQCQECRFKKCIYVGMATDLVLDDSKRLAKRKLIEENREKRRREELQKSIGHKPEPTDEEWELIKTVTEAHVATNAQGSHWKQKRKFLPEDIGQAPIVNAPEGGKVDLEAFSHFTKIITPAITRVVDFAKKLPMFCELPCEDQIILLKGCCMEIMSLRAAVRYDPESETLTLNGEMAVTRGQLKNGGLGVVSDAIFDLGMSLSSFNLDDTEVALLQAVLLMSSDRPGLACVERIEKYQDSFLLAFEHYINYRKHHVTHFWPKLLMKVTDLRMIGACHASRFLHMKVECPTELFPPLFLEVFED
Peroxisome proliferator-activated receptor gamma (Homo sapiens), sequence (P37231 whole entry, looked up): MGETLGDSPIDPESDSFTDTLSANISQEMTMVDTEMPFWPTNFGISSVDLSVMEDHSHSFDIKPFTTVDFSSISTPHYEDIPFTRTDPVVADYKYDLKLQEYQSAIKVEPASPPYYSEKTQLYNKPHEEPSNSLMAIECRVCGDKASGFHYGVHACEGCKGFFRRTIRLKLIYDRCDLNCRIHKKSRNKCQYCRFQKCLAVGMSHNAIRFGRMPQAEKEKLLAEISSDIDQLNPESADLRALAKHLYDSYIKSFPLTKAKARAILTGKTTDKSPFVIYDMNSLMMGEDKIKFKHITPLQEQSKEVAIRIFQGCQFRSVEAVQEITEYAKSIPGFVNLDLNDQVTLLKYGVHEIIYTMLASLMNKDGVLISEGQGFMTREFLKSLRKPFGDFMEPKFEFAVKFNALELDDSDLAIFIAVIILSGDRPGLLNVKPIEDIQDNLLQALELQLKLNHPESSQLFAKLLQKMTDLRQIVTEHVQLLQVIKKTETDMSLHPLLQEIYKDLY
Estrogen receptor (Homo sapiens), sequence (P03372 whole entry, looked up): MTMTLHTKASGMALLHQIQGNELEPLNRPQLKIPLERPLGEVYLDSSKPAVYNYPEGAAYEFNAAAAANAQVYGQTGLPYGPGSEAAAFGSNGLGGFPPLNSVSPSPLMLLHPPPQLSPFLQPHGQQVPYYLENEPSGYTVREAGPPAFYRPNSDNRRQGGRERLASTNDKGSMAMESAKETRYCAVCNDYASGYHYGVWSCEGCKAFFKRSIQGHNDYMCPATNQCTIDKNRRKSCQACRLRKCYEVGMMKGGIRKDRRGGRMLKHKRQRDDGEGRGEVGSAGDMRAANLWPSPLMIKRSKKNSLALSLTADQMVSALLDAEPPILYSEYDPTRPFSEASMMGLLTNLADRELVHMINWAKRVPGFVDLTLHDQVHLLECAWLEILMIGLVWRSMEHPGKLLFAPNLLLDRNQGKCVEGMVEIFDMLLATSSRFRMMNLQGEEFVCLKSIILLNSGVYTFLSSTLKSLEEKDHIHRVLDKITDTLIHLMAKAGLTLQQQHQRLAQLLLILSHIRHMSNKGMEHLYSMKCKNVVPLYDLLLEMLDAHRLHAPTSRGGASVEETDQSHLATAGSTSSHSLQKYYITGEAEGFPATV

With `O=[N+]([O-])c1cccc(Cl)c1Cl`, the Potency entry in assay [1], in [2], in assay [3], in assay [4], in assay [11] and in assay [14] was “inactive” in each case. Besides, the Potency entry in [15] was “inactive”. The activation was 3.57% (inactive) and 3.5% (inactive) in [5]; 0.0517% (inactive) and -0.399% (inactive) in assay [13]. The compound was classed as inactive in assay [6], in assay [7], in [8], in [10], in assay [12] and in [17]. The max response in assay [9] is 6.35% and -11.4%; in assay [16] it was -1.89% (inactive) and -3.78% (inactive).
With `O=C(O)c1ccc(O)cc1O`, the Potency entry in [1], in assay [2], in [19], in assay [11], in assay [14] and in assay [15] was “inactive” throughout. The activation is 0.41% (inactive) and -0.627% (inactive) in assay [5]; -0.261% (inactive) and 0.22% (inactive) in [20]; 0.974% (inactive) and 0.552% (inactive) in assay [13]. Also, the result in assay [6], in [7], in [8], in assay [10], in [12] and in [17] was inactive. In addition, the max response in [9] is -5.03% and -19.7%; in [16], 10.9% (inactive) and 2.3% (inactive). In assay [18], the activity change % (negative = inhibition) was 0.5% (inactive) and 23.9% (inactive).
Regarding `CCCN(CCC)C(=O)SCC`, the Potency entry in assay [1], in [2], in assay [3], in [4], in [19] and in [14] was “inactive” throughout. In addition, the Potency entry in assay [15] was “inactive”. Also, the activation in assay [5] is 1.32% (inactive) and 12.8% (inactive); in assay [20], 0.439% (inactive) and 11.8% (inactive); in assay [13], 0.446% (inactive) and -0.849% (inactive). Further, the result in assay [6], in assay [7], in assay [8], in assay [10], in [12] and in assay [17] was inactive. Besides, the max response is -2.35% and -18.5% in assay [9]; 5.19% (inactive) and 0.741% (inactive) in assay [16]. For the same compound, the activity change % (negative = inhibition) in assay [18] is 0.19% (inactive) and 8.86% (inactive).
Regarding `c1ccc2c(c1)c1cccc3ccc4cccc2c4c31`, the Potency entry in [1], in assay [2], in assay [3], in assay [4], in [19] and in [11] was “inactive” in each case. For the same compound, the Potency result in [15] is “inactive”. In addition, the activation in assay [5] is 2.22% (inactive) and -5.73% (inactive); in assay [20], 8.13% (inactive) and 3.99% (inactive); in [13] it was 0.979% (inactive) and 4.09% (inactive). In addition, the call in assay [7], in [10] and in assay [17] was inactive. In addition, the max response in assay [9] was -17% and -12.4%; in [16], 4.91% (inactive) and -2.4% (inactive). The activity change % (negative = inhibition) in [18] is 6.13% (inactive) and -3.87% (inactive).
On to `Cc1cccc([N+](=O)[O-])c1C`, for which the Potency result in assay [1], in assay [2], in [3], in assay [4], in [19] and in assay [11] was “inactive” each time. Besides, the Potency result in [14] and in assay [15] was “inactive” each time. Further, the call in assay [6], in assay [7], in [8], in assay [10], in [12] and in [17] was inactive. In addition, the max response in assay [9] is -8% and -5.71%; in [16], 1.82% (inactive) and -0.351% (inactive). The activity change % (negative = inhibition) in [18] is -0.0299% (inactive) and -1.89% (inactive). The activation is -0.524% (inactive) and 0.427% (inactive) in assay [20]; 0.368% (inactive) and -0.256% (inactive) in assay [13].
